D1 potentiator = Potentiators of Human D1 Dopamine Receptor: qHTS; D(1A) dopamine receptor (Homo sapiens), P21728; HEK293 TREx D1 cells, calcium flux, dopamine EC20 potentiation; potentiation, % at 10 µM; hit rate 0.036% among 360,000; in the data active means potentiation above about 30%
D1 ag = Allosteric Agonists of the Human D1 Dopamine Receptor: qHTS | D(1A) dopamine receptor (Homo sapiens), P21728 | HEK293 T-REx D1 cells, calcium flux, agonist mode | activation, % at 2 µM | hit rate 1% among 360,000 | AID 504660, 2011; in the data active means activation above about 30%
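Agonism was scored from calcium flux recorded over 180 s (1 read/s) after pintool compound addition, following a 10-cycle baseline. Cells were inducible force-coupled HEK293 TREx D1, plated overnight at 30 C and loaded with no-wash calcium dye.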
DRD3 agonist = qHTS of D3 Dopamine Receptor Agonist: qHTS. D(3) dopamine receptor (Homo sapiens), P35462. D3R DiscoveRx beta-arrestin cells, luminescence, 90 min. max activation, %. hit rate 0.58% among 410,000. AID 652048, 2013; in the data active means max activation above about 30%
Target sequence (P35462 whole entry, looked up): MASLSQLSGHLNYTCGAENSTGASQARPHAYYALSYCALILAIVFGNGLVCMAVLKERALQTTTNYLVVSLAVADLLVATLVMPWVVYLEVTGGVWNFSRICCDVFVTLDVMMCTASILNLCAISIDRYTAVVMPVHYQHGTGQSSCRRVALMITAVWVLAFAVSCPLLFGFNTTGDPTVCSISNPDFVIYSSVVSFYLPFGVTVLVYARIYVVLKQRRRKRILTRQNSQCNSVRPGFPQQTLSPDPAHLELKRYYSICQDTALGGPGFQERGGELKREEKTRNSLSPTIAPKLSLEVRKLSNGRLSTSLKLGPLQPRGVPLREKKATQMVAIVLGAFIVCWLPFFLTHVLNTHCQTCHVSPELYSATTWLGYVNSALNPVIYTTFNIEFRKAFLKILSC
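Agonist-mode cell screen: cells plated at 1500/well and incubated overnight at 37 °C, then exposed to library compounds for 90 min at 37 °C. Detection reagent was added for 30–60 min at room temperature, and luminescence was read.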
DRD3 antagonist = qHTS of D3 Dopamine Receptor Antagonist: qHTS; D(3) dopamine receptor (Homo sapiens), P35462; D3R cells, DiscoveRx beta-arrestin luminescence, antagonist mode; hits give low values; max response, negative = inhibition, %; hit rate 2.5% among 360,000; AID 652054, 2013; in the data active means max response below about -50%; inconclusive means no clear call, values can overlap the other calls
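Cells plated overnight at 1500 cells/well, then exposed to library compounds with dopamine controls for 90 minutes at 37 degrees C. DiscoveRx reagent added for 30–60 minutes at room temperature; luminescence read, quantitative HTS format.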
D1 antag = Antagonist of Human D 1 Dopamine Receptor: qHTS; HEK293 TREx D1 cells, calcium flux, dopamine EC80; hits give low values; AID 504652, 2011; D(1A) dopamine receptor (Homo sapiens), P21728; activity change, negative = inhibition, % at 10 µM; hit rate 3.2% among 360,000; in the data active means activity change below about -30%
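Allosteric or orthosteric antagonism assessed as attenuation of the calcium response to EC80 dopamine, added 180 s after compound, in induced HEK293 Trex D1 cells loaded with no-wash calcium dye.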
Numbers stand for hits; . = inactive; ? = inconclusive; / = not tested or not shown; ! = not confirmed by another sample. Compounds with a hit are over-represented: about 6.1% of the library has one in this group of screens.

SMILES | D1 potentiator | D1 ag | DRD3 agonist | DRD3 antagonist | D1 antag
CCN(c1ccccc1)S(=O)(=O)c1cccc(C(=O)NCC(c2ccco2)N2CCCC2)c1 (centres undefined) | . | . | . | -57.8 | .
Cc1ccc(S(=O)(=O)NC(C(=O)Oc2ccc3c(C(F)(F)F)cc(=O)oc3c2)c2ccccc2)cc1 (centres undefined) | . | 57 | . | . | .
CCn1c(SCC(=O)NC2CCCC2)nnc1C(C)NC(=O)c1ccccc1Br (centres undefined) | . | . | . | . | .
Cc1ccc(C)c(C(=O)COC(=O)CCN2C(=O)C3C4CCC(C4)C3C2=O)c1 (centres undefined) | . | . | . | . | -45.0
Cc1cccc(NC(=O)c2cnc3sccn3c2=O)c1 | . | . | . | . | .
Cc1ccc(-c2nnn(C/C(N)=N/O)n2)cc1 | . | . | . | . | -38.9
CC(C)(C)c1ccc2c(c1)N(CC(=O)O)C(=O)CO2 | . | . | . | . | .
O=c1[nH]cnc2sc3c(c12)CCN(Cc1ccccc1)C3 | . | . | 74 | . | .
O=C(CCN1C(=O)c2ccccc2C1=O)NCc1ccco1 | . | . | . | . | .
CCn1nc(C)c(CNC(=O)C2CCC(=O)N(CCc3ccc(Cl)cc3)C2)c1C (centres undefined) | . | . | . | . | .
Cc1ccc2nc(-c3sc4nc(C)ccc4c3N)[nH]c2c1 | . | . | . | . | -38.2
Cc1cccc(Cc2ccc(Cl)nn2)c1 | . | . | . | . | -38
O=C(C1CCN(S(=O)(=O)c2cccc3cccnc23)CC1)N1CC=C(c2ccccc2)CC1 | . | . | / | / | -43.6
Cn1c(NC(=O)c2ccccc2Br)cc(=O)n(C)c1=O | . | . | . | . | .
CN1CCN(c2ccccc2NS(=O)(=O)c2ccc3c(c2)CCN3C(=O)C2CCC2)CC1 | / | / | . | -51.8 | /
CCC(Sc1ncnc2sc3c(c12)CCCC3)C(=O)OCC(C)C (centres undefined) | . | . | . | / | .
C=CCn1c(SCC(=O)N(C)C2CCS(=O)(=O)C2)nnc1-c1ccncc1 (centres undefined) | . | . | . | -54.1 | .
CCOc1ccc(-n2ccnc2SCC(=O)Nc2cccc3ccccc23)cc1 | . | . | . | / | .
C[C@@H]1CN([C@H](C)CO)C(=O)CCCn2cc(nn2)CO[C@H]1CN(C)C(=O)Nc1cccc(F)c1 | / | / | . | . | /
CCOC(=O)COc1ccc(S(=O)(=O)c2ccc(OCC(=O)OCC)cc2)cc1 | . | . | . | . | .
COc1cccc(NC(=O)CCc2ccccc2)c1 | . | . | . | . | -44
COc1cccc(NC(=O)c2ccc(CN3CCN(c4ccccc4)CC3)cc2)c1 | . | . | . | . | .
Cc1ccc(Cn2c(SCc3ccc(C(=O)NC4CCCCC4)cc3)nc3ccncc32)cc1 | . | . | . | / | .
CC(=O)Oc1cc2c(s1)CCN(C(C(=O)C1CC1)c1ccccc1F)C2 (centres undefined) | / | / | . | / | /
Cc1ccc(CNc2nccn(-c3cc(C)cc(C)c3)c2=O)cc1 | . | . | . | / | .
SMILES | D1 potentiator | D1 ag | DRD3 agonist | DRD3 antagonist | D1 antag
COc1ccc(NC(=O)c2oc3ccccc3c2NC(=O)COc2ccc(C(C)C)cc2)c(OC)c1 | . | . | . | / | .
COc1ccccc1N1CCN(Cc2cc(=O)c(OCC(=O)NC3CCCC3)co2)CC1 | . | . | . | . | .
COc1cccc(NC(=O)CN(C)C(=O)CNC(=O)c2ccccc2F)c1 | . | . | . | . | -33.2
COc1c(CC=C(C)C)cc(C2CC(=O)c3c(O)cc(O)cc3O2)c(CC=C(C)C)c1O (centres undefined) | / | / | . | . | /
COc1cc(F)ccc1-c1csc(C(NC(C)=O)c2ccccc2)n1 (centres undefined) | / | / | . | . | /
O=C(Nc1cccc(Cl)c1)c1ccc2sc([C@H]3C[C@H](O)[C@@H](CO)O3)nc2c1 | / | / | . | . | /
CSc1nnc(NC(=O)c2nc(S(=O)(=O)Cc3ccccc3F)ncc2Cl)s1 | . | . | . | . | .
O=C(O)C1CCN(S(=O)(=O)c2ccc(Cl)s2)CC1 | / | / | . | . | /
Cc1cc2ncn(S(=O)(=O)N3CCOCC3)c2cc1C | . | . | . | . | .
O=S(=O)([O-])CCC[n+]1c(/C=C\Nc2ccccc2)oc2ccc(-c3ccccc3)cc21 | . | 123 | / | / | .
Cc1ccc(NC(=S)NC2CCCC2)cc1C | . | . | . | . | .
O=C(Nc1ccnn1C1CCN(CCCc2ccccc2)CC1)c1ccccc1Cl | . | . | . | ? | .
CC(=O)c1cccc(NC(=O)c2c(C)nn(-c3ccc(F)cc3)c2-n2cccc2)c1 | . | . | . | / | .
O=C(OCCOc1cccc(Cl)c1)C1CCN(S(=O)(=O)c2ccccc2)CC1 | . | 30 | . | . | .
COc1ccc(-n2c(=O)c(NC(=O)c3ccccc3)c3n(c2=S)CCCCC3)cc1 | . | . | . | . | -31
Cc1cc2c(OCC(O)CNC3CCCCC3)cccc2[nH]1 (centres undefined) | . | . | . | -59.0 | .
CCc1ccc(NC(=O)CCNS(=O)(=O)c2ccc3c(c2)CCCC(=O)N3)cc1 | . | . | . | / | .
Cc1ccccc1C(=O)NC1CCN(Cc2nnnn2CCc2ccccc2)CC1 | . | . | . | . | .
CCOc1ccc2nc(NS(=O)(=O)c3ccc(NC(C)=O)cc3)sc2c1 | . | . | . | -57 | .
CC(=C/c1ccccc1)/C=N/NC(=O)CSc1nc(C)cc(C)n1 | . | . | . | . | -34
O=C(C[n+]1ccccc1)N/N=C/c1ccccc1F | . | . | . | . | .
CC1CCN(CCCNC(=O)c2ccc3c(=O)n(CCc4ccccc4)c(=O)[nH]c3c2)CC1 | . | . | . | . | -42
Nc1ccc(-c2cc3ccccc3oc2=O)cc1 | . | . | . | . | .
Cc1oc(-c2ccc(Cl)cc2)nc1CN1CCC(C(=O)NCCCN2CCN(c3cccc(Cl)c3)CC2)CC1 | . | 48.9 | . | / | -45.1
O=C(Cc1cccs1)NNC(=S)NCc1ccc(Cl)cc1 | . | . | . | . | .
CCOc1ccccc1N(CC(=O)Nc1ccccc1Br)S(=O)(=O)c1ccccc1 | / | / | . | . | /
Cc1cc(/C=C\c2ccc3cc(N(C)C)ccc3[n+]2C)c(C)n1-c1ccccc1 | . | . | . | -61 | .
[O-][n+]1c2c(c3c4non(O)c4ccc31)CCCC2 | . | . | . | . | -30.8
COc1ccc(C(O)c2nc(-c3ccccc3C)cs2)cc1 (centres undefined) | / | / | . | -95 | /
CCOc1ccc(S(=O)(=O)N2CCC(C(=O)Nc3ccccc3N3CCCC3)CC2)cc1 | / | / | . | . | /

Compound activity: PubChem, National Center for Advancing Translational Sciences (NCATS)
